Measurements reported in PubChem BioAssay (Tox21).
Inconclusive results are not listed. Entries that show only a call come without a potency. Activity calls are given as the source filed them. Calls follow the shape of the dose curve; as a rule, active = well fitted activation curve with a large enough effect in the repeat runs; inconclusive = weak or mixed curves; inactive = flat fitted curve, though single readings scatter.

Test: A CellTox Green Cytotoxicity Assay to monitor cytotoxicity in HEK293 cells - 8 hour (AID 1224884); also: nearly all actives have a fitted effect of over 35% in size
Conditions: CellTox Green fluorescence; series mostly up to 76.8 µM
Text: National Center for Advancing Translational Sciences [NCATS]
NIH Chemical Genomics Center [NCGC]
U.S. Environmental Protection Agency [EPA]
National Institutes of Environmental Health Sciences [NIEHS]
National Toxicology Program [NTP]
Cell-based models are critical for drug discovery. Determining the natural cytotoxic effects resulting from test compounds is an essential research activity. A CellTox Green Cytotoxicity Assay to monitor cytotoxicity in real time of continues cell culture during 40 hours of the compound treatment was used to screen Tox21 10K library compounds in Hek293 cells. CellTox Green Cytotoxicity Assay is a nonlytic, homogeneous, biofluorescent method to measure cytotoxicity in cell culture after experimental manipulation. The assay system uses a proprietary asymmetric cyanine dye that is excluded from viable cells but preferentially stains the dead cell's DNA. […] Viable cells produce no appreciable increases in fluorescence. Therefore, the fluorescence signal produced by the binding interaction with dead cell DNA is proportional to cytotoxicity.
The mixture of Hek293 cell suspension and reagents were dispensed at 600cells/6 ul/well in 1536-well tissue culture treated black solid bottom plates using a Multidrop dispenser. After the assay plates were incubated at a 37 C/5% CO2 incubator for 5 hours, 23 nL of compounds dissolved in DMSO, positive and negative controls was transferred to the assay plate by a pintool work station. The plates were incubated at 37 C for 40 hours. The fluorescence intensity were measured at 0h, 8h, 16h, 24h, 32h and 40h time points using ViewLux plate reader during compound treatment.

Compound | Potency
O=C(O)c1cccnc1 | inactive
O=c1cc[nH]c(=S)[nH]1 | inactive
Nc1ccc(S(=O)(=O)c2ccc(N)cc2)cc1 | inactive
CC1(C)[C@@H]2CC[C@@]1(C)C(=O)C2 | inactive
CCOc1ccc(NC(=O)CC(C)O)cc1 (stereo not given) | inactive
O=C(O)CS | inactive
Cc1cc(=O)n(-c2ccccc2)n1C | inactive
Cc1noc(NS(=O)(=O)c2ccc(N)cc2)c1C | inactive
NC(=O)NC1NC(=O)NC1=O (stereo not given) | inactive
CNC[C@H](O)c1cccc(O)c1 | inactive
CCCC(CCC)C(=O)O | inactive
NC(N)=O | inactive
O=C(O)CCC(=O)O | inactive
Cn1cc[nH]c1=S | inactive
C/C=C/c1ccc(OC)cc1 | inactive
Oc1ccc(/C=C/c2cc(O)cc(O)c2)cc1 | inactive
Cc1ccc(O)cc1 | inactive
Nc1ccn([C@H]2CC[C@@H](CO)O2)c(=O)n1 | inactive
Cc1cn([C@H]2C[C@H](N=[N+]=[N-])[C@@H](CO)O2)c(=O)[nH]c1=O | inactive
O=C(O)CCCCC(=O)O | inactive

Compound | Potency
O=c1ccc2ccccc2o1 | inactive
N=C(N)c1ccc(OCCCCCOc2ccc(C(=N)N)cc2)cc1 | inactive
C[C@]12C=CC(=O)C=C1CC[C@@H]1[C@@H]2[C@@H](O)C[C@@]2(C)[C@H]1CC[C@]2(O)C(=O)CO | inactive
O=C(O)c1cccc([N+](=O)[O-])c1 | inactive
OC(Cn1cncn1)(Cn1cncn1)c1ccc(F)cc1F | inactive
CC(C)(Oc1ccc(C2CC2(Cl)Cl)cc1)C(=O)O (stereo not given) | inactive
CCCC(O)C(CC)CO (stereo not given) | inactive
NC(N)=NC(=O)c1nc(Cl)c(N)nc1N | inactive
CC(O)CO (stereo not given) | inactive
CCCCOC(=O)CC(CC(=O)OCCCC)(OC(C)=O)C(=O)OCCCC | inactive
O=S(=O)(O)NC1CCCCC1 | inactive
Cc1ccc(S(=O)(=O)NC(=O)NN2CCCCCC2)cc1 | inactive
COc1ccc2[nH]cc(CCNC(C)=O)c2c1 | inactive
Cn1c(=O)c2[nH]cnc2n(C)c1=O | inactive
COc1c2occc2cc2ccc(=O)oc12 | inactive
CCCCC(CC)COC(=O)/C=C/c1ccc(OC)cc1 (stereo not given) | inactive
Cc1cc(=O)[nH]c(=S)[nH]1 | inactive
O=C(c1ccccc1)c1ccccc1 | inactive
O=C1NC(=O)c2ccccc21 | inactive
NC(=O)c1cnccn1 | inactive
